Most compounds without a hit are left out; they make up all but 1.8% or so of the library.
Beta cell apopt: inhibitors of cytokine-induced beta cell apoptosis, primary screen, luminescence; INS-1E cytokine-induced death, ATP luminescence, 48 h; percent of positive-control rescue, neutral wells zero; protection from apoptosis, % (test concentration not listed); 300,000 compounds, 0.8% hits;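 active = Every replicate reaches about 75%, or at least half do and their mean reaches it too, limit read from the data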;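 also: higher means more ATP so stronger rescue from cytokine killing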
Jurkat NFkB inh: inhibitors of induced NF-kB luciferase reporter, primary screen, TCR NF-kB activation inhibitor project, cell-based, luminescence, uHTS. AID 435003, 2010. 330,000 compounds, 0.53% hits. inhibition, % at 4 µM. Jurkat, PMA/ionomycin-induced NF-kB luciferase reporter; in the data active = inhibition above about 50%
Gli-Sufu antag: Gli-Sufu pathway antagonists, primary screen, luciferase luminescence, Sufu-KO-LIGHT cells, uHTS; Sufu-KO-LIGHT fibroblasts, Gli luciferase reporter luminescence; inhibition, % at 5 µM; 340,000 compounds, 0.74% hits;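 active = inhibition above about 55%, limit read from the data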
697 NFkB inh: inhibitors of PMA/ionomycin-induced NF-kB reporter, 697 cells, primary screen, B-cell NF-kB inhibitor project, cell-based, luminescence, uHTS. 697 B-cell NF-kB luciferase reporter, 16 h. 330,000 compounds, 0.33% hits. inhibition, % at 4 µM; in the data active = inhibition above about 35%
Gli-Sufu confirm: Gli-SUFU pathway antagonists, confirmation, single concentration, luciferase luminescence, Sufu-KO-LIGHT cells; shares compounds with Gli-Sufu antag; Gli luciferase reporter; inhibition, % at 5 µM; 2,500 compounds, 40% hits; AID 602428, 2012;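 active = mean inhibition at 5 µM reaching about 45%, limit read from the data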
SufuKO cytotox: cytotoxicity in Sufu-KO-LIGHT cells, confirmation, cytotoxicity control for Gli-SUFU antagonist project, cell-based, ATP luminescence, single concentration; shares compounds with Gli-Sufu antag; cytotoxicity, % at 5 µM; 2,500 compounds, 32% hits; AID 651994, 2013;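 active = mean cytotoxicity at 5 µM above about 25%, limit read from the data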;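 also: cells exposed to compound overnight for roughly 16 to 18 hours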
Wnt3a cs: Wnt3a reporter signal inhibition, confirmation, counter-screen for Gli-SUFU antagonist project, Wnt-LIGHT cells, luminescence, single concentration | shares compounds with Gli-Sufu antag | Wnt3a-driven luciferase reporter | inhibition, % at 6.25 µM | 2,500 compounds, 20% hits | AID 651995, 2013;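 active = mean inhibition above about 25%, limit read from the data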
Hits are given with their value; n = inactive; x = no result given.

SMILES	Beta cell apopt	Jurkat NFkB inh	Gli-Sufu antag	697 NFkB inh	Gli-Sufu confirm	SufuKO cytotox	Wnt3a cs
CN(CC1CCCO1)S(=O)(=O)c1ccc(C(=O)Nc2ccc3c(c2)OCO3)cc1 (stereo not drawn)	n	n	n	n	x	x	x
N#CCc1ccc(OC(=O)c2cnccc2C(F)(F)F)cc1	x	n	n	n	x	x	x
O=C(Nc1ccc(Br)c(C(F)(F)F)c1)c1ccccc1	n	n	n	n	x	x	x
O=C(CSCCc1ccccn1)Nc1ccccn1	n	n	95.7	n	n	n	n
O=C(NCCc1ccccc1)c1cc([N+](=O)[O-])ccc1N1CCOCC1	n	n	n	n	x	x	x
O=C(c1cc2nc(C3CC3)cc(C(F)(F)F)n2n1)N1CCCC1	n	n	n	n	x	x	x
CN1/C(=C\P(=O)(N(C)C)N(C)C)C(C)(C)c2ccccc21	87	n	76	n	70	30	29
O=C(CN1C(=O)c2ccccc2S1(=O)=O)c1cccc(Br)c1	n	n	67.0	n	74.2	n	84.8
COc1ccc(NS(=O)(=O)c2cccc(C(=O)NC3CCN(Cc4ccccc4)CC3)c2)cc1	n	n	57.0	n	n	n	n
COc1cccc(NC(=O)CN(C)C(=O)c2cccc(NS(=O)(=O)c3ccccc3)c2)c1	n	n	n	n	x	x	x
c1ccc2sc(SCSc3nc4ccccc4s3)nc2c1	n	n	n	n	x	x	x
COCCNC(=S)NCc1ccc2[nH]c3c(c2c1)CCCC3	x	n	92	n	n	26	n
Cc1ccc(C)c(-c2csc(NC(=O)C3=COCCO3)n2)c1	76.7	n	62.8	n	62.9	n	n
O=C(N[C@H]1C/C=C\C[C@@H](CC(=O)N(CCO)Cc2ccccc2)C(=O)N[C@H](Cc2c[nH]c3ccccc23)COC1=O)OCC1c2ccccc2-c2ccccc21	n	n	n	n	52	n	n
CC(=O)N1CCc2cc(S(=O)(=O)NCC(=O)NCc3ccc(Cl)cc3)ccc21	n	n	n	n	x	x	x
Cc1ccc(NC(=O)CNc2ccccc2CN(C)C2CCCCC2)cc1	n	n	n	n	x	x	x
CC(=O)Nc1ccc(S(=O)(=O)N2CCSC2C(=O)O)cc1 (stereo not drawn)	n	n	n	n	x	x	x
CCOc1ccccc1-c1nc(CN2CCCC2c2nccs2)c(C)o1 (stereo not drawn)	n	n	n	n	n	n	n
Cc1cccc(C)c1NC(=O)C1CCCN1S(=O)(=O)c1ccc(-c2ccc(=O)[nH]n2)s1 (stereo not drawn)	n	n	n	n	n	n	35
N=C(N)N=Nc1c(O)[nH]c2ccc(Br)cc12	n	n	n	n	x	x	x
CCC(=O)N1c2ccc(S(=O)(=O)N3CCN(CC)CC3)cc2CC1C (stereo not drawn)	n	n	n	n	x	x	x
COc1ccccc1N(Cc1ccccc1)S(=O)(=O)c1cccc(C(=O)Nc2ncccc2C)c1	n	n	n	n	x	x	x
COc1ccc(COC(=O)N/N=C(\C)CC(=O)Nc2c(C)cc(C)cc2C)cc1	n	n	99	n	n	n	n
CCOc1ccc(-c2nnn(CC(=O)NCc3ccco3)n2)cc1	n	n	n	n	x	x	x
Cc1cc(C)c(NC(=O)CSc2nc(=O)n(CCN3CCOCC3)c3c2CCC3)c(C)c1	x	n	n	n	x	x	x
SMILES	Beta cell apopt	Jurkat NFkB inh	Gli-Sufu antag	697 NFkB inh	Gli-Sufu confirm	SufuKO cytotox	Wnt3a cs
O=C(Cc1csc(Nc2nc(=S)[nH]c3ccccc23)n1)NCCCN1CCN(c2ccccc2F)CC1	n	n	85.7	n	n	n	n
C=CCSc1ncccc1C(=O)NCCc1ccccc1	n	n	n	n	x	x	x
Cc1ccc(SC2CCN(C(=O)C3CCC(=O)N(C4CC4)C3)CC2)cc1 (stereo not drawn)	n	n	n	n	x	x	x
Cc1csc(N2CCCC2c2nc3cc(Cl)c(N4CCCCC4)cc3n2CCOCCO)n1 (stereo not drawn)	n	n	n	n	x	x	x
Cc1cc(-c2nnc(SCC(=O)Nc3ccccc3C(F)(F)F)o2)c(C)n1-c1ccccc1	n	n	57.0	n	66.9	n	64.5
COc1ccc(NC(=O)C(CC(C)C)NC(=O)C2CCC(C)CC2)c(OC)c1 (stereo not drawn)	n	n	n	n	x	x	x

Compound activity: PubChem BioAssay, several laboratories
